This passage reports activity change, negative = activation results from PubChem BioAssay AID504617 (Sanford-Burnham Center for Chemical Genomics, 2011).

The list shows a part of the results. A number with no mark means an inactive call. Active and inactive are the calls of the source.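 Rule for the calls: active = mean activity change at or below -40%, meaning activation of 40% or more, at 20 µM; inactive = the rest.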

The target of this assay is Apoptotic protease-activating factor 1 (Homo sapiens) (UniProt O14727). Kind of assay: enhancers of apoptosome-driven caspase-3 activity – biochemical, fluorescence, DEVD-Rh110, 20 µM, confirmation (AID 504617). To be noted: reconstituted apoptosome caspase-3 activity, at 20 µM, active compounds read low.
Sequence of Apoptotic protease-activating factor 1 (Homo sapiens) (O14727 whole entry, looked up): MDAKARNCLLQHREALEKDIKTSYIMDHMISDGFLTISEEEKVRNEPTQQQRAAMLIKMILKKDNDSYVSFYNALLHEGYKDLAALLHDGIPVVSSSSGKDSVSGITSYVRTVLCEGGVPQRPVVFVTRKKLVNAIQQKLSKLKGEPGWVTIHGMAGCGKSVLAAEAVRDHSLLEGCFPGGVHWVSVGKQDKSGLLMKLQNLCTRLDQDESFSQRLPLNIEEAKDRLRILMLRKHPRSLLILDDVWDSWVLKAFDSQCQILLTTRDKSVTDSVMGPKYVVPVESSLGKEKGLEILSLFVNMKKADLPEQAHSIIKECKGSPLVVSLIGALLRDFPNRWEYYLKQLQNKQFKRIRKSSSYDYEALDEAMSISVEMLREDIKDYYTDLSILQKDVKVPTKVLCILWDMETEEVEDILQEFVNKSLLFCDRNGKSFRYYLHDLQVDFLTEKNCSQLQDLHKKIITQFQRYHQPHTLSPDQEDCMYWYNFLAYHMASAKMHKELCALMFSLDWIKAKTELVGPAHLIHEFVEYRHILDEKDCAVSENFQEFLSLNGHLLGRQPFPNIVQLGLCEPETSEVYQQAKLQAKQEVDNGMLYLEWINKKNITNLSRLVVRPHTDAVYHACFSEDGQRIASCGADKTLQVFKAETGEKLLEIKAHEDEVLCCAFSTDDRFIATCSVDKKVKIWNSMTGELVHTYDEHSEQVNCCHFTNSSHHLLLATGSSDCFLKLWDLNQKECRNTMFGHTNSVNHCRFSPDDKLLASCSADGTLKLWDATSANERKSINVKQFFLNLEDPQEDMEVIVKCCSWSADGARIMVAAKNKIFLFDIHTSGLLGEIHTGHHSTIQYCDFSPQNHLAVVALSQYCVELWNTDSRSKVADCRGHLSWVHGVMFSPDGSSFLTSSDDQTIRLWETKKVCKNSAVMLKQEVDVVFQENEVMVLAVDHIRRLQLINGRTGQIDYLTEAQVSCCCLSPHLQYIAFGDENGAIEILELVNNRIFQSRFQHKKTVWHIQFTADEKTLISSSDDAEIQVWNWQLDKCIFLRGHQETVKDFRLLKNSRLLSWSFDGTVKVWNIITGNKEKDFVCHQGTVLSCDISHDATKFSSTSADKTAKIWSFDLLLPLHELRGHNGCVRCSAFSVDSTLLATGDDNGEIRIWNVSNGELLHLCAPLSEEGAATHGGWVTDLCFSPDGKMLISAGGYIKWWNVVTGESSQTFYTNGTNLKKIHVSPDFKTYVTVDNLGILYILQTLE
As for `CCOCCc1c(O)nc(SCC(=O)NCc2ccco2)[nH]c1=O`, the activity change, negative = activation was 7%.
With `COc1cc(C2C(C#N)=C(N)Oc3n[nH]c(-c4ccccn4)c32)cc(OC)c1OC` (configuration not stated) the figure was 16.8%; with `C=CC1=C(C(=O)O)N2C(=O)[C@@H](NC(=O)/C(=N\OCC(=O)O)c3csc(N)n3)[C@H]2SC1`, -114% (active); with `C=CCNC(=O)c1ccc(C)c(Br)c1`, 5.25%.
The figure for `O=C(Nc1cccc(C(F)(F)F)c1)c1cnccn1` is 14.9%.
With `COC(=O)C(C)N(C#N)c1nc(C)nc(C)n1` (configuration not stated) the figure was 10.4%; with `Cc1ccc(Nc2nc(CSc3nnc(-c4ccncc4)n3-c3ccccc3C)cs2)cc1`, 26.5%; with `O=[N+]([O-])c1ccc2nc(-c3ccccn3)[nH]c2c1`, 9.21%.
As for `Nc1cc(C(F)(F)F)ccc1N1CCOCC1`, the activity change, negative = activation is 16.7%.
With `O=C(CSc1ccc(-c2ccc(-n3cccn3)cc2)nn1)Nc1ccc([N+](=O)[O-])cc1` the figure was 8.16%; with `Clc1cccc(-c2nc3nc4ccccc4nc3n2Cc2ccco2)c1`, 21.3%.
The figure for `Cc1ccc(S(=O)(=O)c2c(N)n(C)c3nc4ccccc4nc23)cc1` is 18.5%; for `COC(CNC(=O)Cn1ncc2ccsc2c1=O)OC` it is 10.8%; for `C=CC1=C(C(=O)O)N2C(=O)[C@@H](NC(=O)/C(=N/OCC(=O)O)c3csc(N)n3)[C@H]2SC1` it is -113% (active).
With `COc1cc(C(=O)NCc2nnc(SCC(=O)Nc3nc4ccc(C)cc4s3)o2)cc(OC)c1OC` the figure was 8.22%; with `COc1ccc(OCCCC(=O)NCCc2ccccc2)cc1`, 4.66%.
Take `Cc1ccc(S(=O)(=O)N2CCOCC2)cc1C(=O)NC(=S)N(Cc1ccccc1)C(C)C`: the activity change, negative = activation was 16.4%.
With `CCCC(=O)Nc1nc2ccc(NC(=O)c3c(F)c(F)c(OC)c(F)c3F)cc2s1` the figure was 9.11%; with `COc1ccccc1OCC(=O)Nc1c2c(nn1-c1ccc(F)cc1)CS(=O)(=O)C2`, 9.31%.
As to `Cc1nn(CC(=O)Nc2ccc(C#N)cc2)c(C)c1[N+](=O)[O-]`, the activity change, negative = activation is -10.5%.
With `COc1ccc(S(=O)(=O)N2CCCCC2)cc1NC(=O)c1cc([N+](=O)[O-])ccc1N1CCOCC1` the figure was 13.5%; with `CCOc1ccc(N=C2NC(=O)S/C2=C\c2ccc(O)cc2)cc1`, -7.41%.
